Results published in PubChem BioAssay AID1159580 (chemical genetic matrix, 2015).
Several values for one entry are separate records, joined by “and”; a condition that tells them apart may be missing. Identical values can stand only once. In all, about 5,500 compounds went through this assay and about 2,000 (36%) were called active. About 18% were inconclusive and are not listed. Rule as the data show it: active = normalized growth mostly below about 0.91 (no sharp cut-off); inconclusive = no clear call, values can overlap the other calls; inactive = mostly above about 0.92. The list shows a part of the results.

Assay: chemical genetic growth profiling, strain panel (AID 1159580);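 also: tested at 20 µM; growth read once vehicle control cultures reached saturation at 30 °C; 1 = growth at the plate median or of vehicle wells; lower values mean less growth of the strain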
Conditions: S. cerevisiae deletion strains, growth OD

Measured: normalized growth

NC(=O)NC(=O)Cc1ccccc1
inactive: locus YAL013W, strain DEP1, stronger effect = lower value 1.03 | locus YAL021C, strain ccr4, stronger effect = lower value 0.999 | locus YAL026C, strain drs2, stronger effect = lower value 0.976 | locus YAL030W, strain snc1, stronger effect = lower value 0.995 | locus YBL061C, strain skt5, stronger effect = lower value 0.975 | locus YBR009C, strain hhf1, stronger effect = lower value 1.04 | locus YBR021W, strain FUR4, stronger effect = lower value 1.02 | locus YBR023C, strain chs3, stronger effect = lower value 0.974 | locus YBR171W, strain sec66, stronger effect = lower value 0.992 | locus YBR229C, strain ROT2, stronger effect = lower value 0.995 | locus YBR231C, strain swc5, stronger effect = lower value 1.01 | locus YBR279W, strain paf1, stronger effect = lower value 0.979 | locus YCL011C, strain gbp2, stronger effect = lower value 0.961 | locus YCL016C, strain dcc1, stronger effect = lower value 0.96 | locus YCL029C, strain bik1, stronger effect = lower value 0.997 | locus YCL069W, strain vba3, stronger effect = lower value 1.01 | locus YCR088W, strain abp1, stronger effect = lower value 0.993 | locus YDL005C, strain med2, stronger effect = lower value 0.98 | locus YDL035C, strain GPR1, stronger effect = lower value 1.02 | locus YDL040C, strain nat1, stronger effect = lower value 0.991 | locus YDL074C, strain BRE1, stronger effect = lower value 1.16 | locus YDL101C, strain DUN1, stronger effect = lower value 1 | locus YDL134C, strain PPH21, stronger effect = lower value 1 | locus YDL185W, strain tfp1, stronger effect = lower value 0.992 | locus YDL192W, strain arf1, stronger effect = lower value 0.991 | locus YDR001C, strain nth1, stronger effect = lower value 0.98 | locus YDR069C, strain doa4, stronger effect = lower value 0.99 | locus YDR101C, strain arx1, stronger effect = lower value 0.994 | locus YDR137W, strain rgp1, stronger effect = lower value 0.979 | locus YDR150W, strain NUM1, stronger effect = lower value 1.01 | locus YDR159W, strain sac3, stronger effect = lower value 0.997 | locus YDR162C, strain NBP2, stronger effect = lower value 1.04 | locus YDR195W, strain ref2 0.994 | locus YDR297W, strain sur2, stronger effect = lower value 0.996 | locus YDR318W, strain mcm21, stronger effect = lower value 0.993 | locus YDR334W, strain swr1, stronger effect = lower value 0.978 | locus YDR335W, strain msn5, stronger effect = lower value 0.964 | locus YDR388W, stronger effect = lower value 0.995 | locus YDR392W, strain spt3, stronger effect = lower value 0.916 | locus YDR502C, strain sam2, stronger effect = lower value 1.01 | locus YEL003W, strain gim4, stronger effect = lower value 0.998 | locus YEL037C, strain rad23, stronger effect = lower value 0.983 | locus YEL061C, strain CIN8 (second series), stronger effect = lower value 0.976 | locus YEL061C, strain CIN8, stronger effect = lower value 1.03 | locus YER015W, strain faa2, stronger effect = lower value 0.99 | locus YER016W, strain bim1, stronger effect = lower value 0.96 | locus YER110C, stronger effect = lower value 0.998 | locus YER111C, strain swi4, stronger effect = lower value 0.981 | locus YER155C, strain BEM2 (second series), stronger effect = lower value 1.04 | locus YER155C, strain BEM2, stronger effect = lower value 1 | locus YER167W, strain BCK2, stronger effect = lower value 1 | locus YFR010W, strain ubp6, stronger effect = lower value 1.01 | locus YGL078C, strain dbp3, stronger effect = lower value 1 | locus YGL086W, strain mad1, stronger effect = lower value 0.995 | locus YGL167C, strain pmr1, stronger effect = lower value 1 | locus YGL173C, strain kem1, stronger effect = lower value 1.04 | locus YGL227W, strain vid30, stronger effect = lower value 1 | locus YGL240W, strain doc1, stronger effect = lower value 1.04 | locus YGL248W, strain PDE1, stronger effect = lower value 1 | locus YGL253W, strain hxk2, stronger effect = lower value 0.955 | locus YGR078C, strain PAC10, stronger effect = lower value 1.01 | locus YGR135W, strain pre9, stronger effect = lower value 0.993 | locus YGR229C, strain SMI1, stronger effect = lower value 1.13 | locus YGR252W, strain gcn5, stronger effect = lower value 1.14 | locus YHR013C, strain ard1, stronger effect = lower value 0.964 | locus YHR027C, strain rpn1, stronger effect = lower value 0.999 | locus YHR030C, strain SLT2, stronger effect = lower value 1 and 0.964 | locus YHR079C, strain IRE1 (second series), stronger effect = lower value 1 | locus YHR079C, strain IRE1, stronger effect = lower value 0.978 | locus YHR094C, strain hxt1, stronger effect = lower value 1 | locus YHR129C, strain ARP1, stronger effect = lower value 1 | locus YHR142W, strain chs7, stronger effect = lower value 0.931 | locus YHR200W, strain rpn10, stronger effect = lower value 0.991 | locus YIL066C, strain RNR3, stronger effect = lower value 1.01 | locus YIL073C, strain SPO22, stronger effect = lower value 0.979 | locus YIL125W, strain kgd1, stronger effect = lower value 1 | locus YIR030C, strain dcg1, stronger effect = lower value 0.995 | locus YJL092W, strain hpr5, stronger effect = lower value 0.977 | locus YJL095W, strain BCK1 (second series), stronger effect = lower value 0.967 | locus YJL095W, strain BCK1, stronger effect = lower value 1.04 and 0.989 | locus YJL115W, strain asf1, stronger effect = lower value 0.957 | locus YJL129C, strain trk1, stronger effect = lower value 0.955 | locus YJL134W, strain LCB3, stronger effect = lower value 1.01 | locus YJL154C, strain vps35, stronger effect = lower value 0.984 | locus YJL164C, strain tpk1, stronger effect = lower value 0.998 | locus YJL166W, strain qcr8, stronger effect = lower value 1 | locus YJL168C, strain set2, stronger effect = lower value 0.997 | locus YJL187C, strain SWE1 (second series), stronger effect = lower value 0.995 | locus YJL187C, strain SWE1, stronger effect = lower value 0.994 | locus YJR043C, strain POL32, stronger effect = lower value 1.03 | locus YJR066W, strain TOR1, stronger effect = lower value 0.931
